Results filed as inconclusive are left out. Where a call stands in place of a potency, no number is given. Active and inactive are the calls of the source. Calls follow the shape of the dose curve; as a rule, active = well fitted inhibition curve with a large enough effect; inconclusive = small, poorly fitted or top-dose-only effect; inactive = flat fitted curve, though single readings scatter.
Potency is read from the fitted curve at half-maximal effect.

Sequence of Luciferin 4-monooxygenase (Photinus pyralis) (P08659 whole entry, looked up): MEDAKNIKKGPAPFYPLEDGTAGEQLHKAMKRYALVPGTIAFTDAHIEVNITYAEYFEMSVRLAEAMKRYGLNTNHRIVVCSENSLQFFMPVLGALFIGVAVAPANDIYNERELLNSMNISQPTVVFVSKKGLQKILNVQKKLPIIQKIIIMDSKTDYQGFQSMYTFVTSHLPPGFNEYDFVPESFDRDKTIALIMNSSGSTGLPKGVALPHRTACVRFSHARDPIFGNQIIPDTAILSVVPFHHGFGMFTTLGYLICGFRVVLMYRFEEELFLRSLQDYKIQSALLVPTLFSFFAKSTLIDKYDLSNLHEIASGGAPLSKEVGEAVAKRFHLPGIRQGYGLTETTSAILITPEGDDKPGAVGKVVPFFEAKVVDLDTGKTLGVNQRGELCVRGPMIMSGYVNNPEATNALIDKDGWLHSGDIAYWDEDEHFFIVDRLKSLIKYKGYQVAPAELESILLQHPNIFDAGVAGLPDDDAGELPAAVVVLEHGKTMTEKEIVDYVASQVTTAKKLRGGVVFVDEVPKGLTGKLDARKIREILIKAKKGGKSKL

The target in this test is Luciferin 4-monooxygenase (Photinus pyralis) (UniProt P08659). Nature of the test: Biochemical firefly luciferase enzyme assay for NPC (AID 624030). Also: nearly all actives have a fitted effect of over 70% in size. To be noted: purified P. pyralis luciferase, luminescence, 5 min; series mostly up to 58.6 µM. In a few lines:
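Purified P. pyralis luciferase at 10 nM in 50 mM Tris Acetate (final), luminescence read within 5 minutes of enzyme addition to compounds. Activity normalised to PTC124 versus DMSO; concentration-response curves classed by r2, magnitude and activity.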
For the compound `CCC(N)Cc1c[nH]c2ccccc12` (configuration not stated), the Potency result was “inactive”.
In the case of `CC[N+](C)(CC)CCOC(=O)C(O)(c1ccccc1)c1ccccc1` it was “inactive”; in that of `O=C(NC(=O)c1c(F)cccc1F)Nc1ccc(Cl)c(Oc2ncc(C(F)(F)F)cc2Cl)c1`, “inactive”; in that of `C[N+]1(C)CCCCC1COC(=O)C(O)(c1ccccc1)c1ccccc1` (configuration not stated), “inactive”.
With `Clc1ccc(C2(Cn3cncn3)OCCO2)c(Cl)c1` the entry was “inactive”; with `C=CCN1CC[C@]23c4c5ccc(O)c4O[C@H]2[C@@H](O)C=C[C@H]3[C@H]1C5`, “inactive”.
`FC(F)OC(F)(F)C(F)Cl` (configuration not stated): the Potency entry is “inactive”.
With `O=P(O)(O)C(Cl)(Cl)P(=O)(O)O` the entry was “inactive”.
With `CCCCCCCCCC(=O)O[C@H]1CC[C@H]2[C@@H]3CCC4=CC(=O)CC[C@]4(C)[C@H]3CC[C@]12C`, the Potency entry is “inactive”.
In the case of `C#CC(C)(O)CC` (configuration not stated), the Potency result was “inactive”.
With `CC(=O)O[C@H]1CC[C@H]2[C@@H]3CCC4=CC(=O)CCC4=C3C=C[C@]12C` the entry was “inactive”; with `CN1C2CCC1CC(OC(c1ccccc1)c1ccc(Cl)cc1)C2` (configuration not stated), “inactive”.
On to `CCC1(c2ccccc2)C(=O)NC(=O)N(C(=O)c2ccccc2)C1=O` (configuration not stated), for which the Potency entry was “inactive”.
In the case of `CNC(C)C(O)c1ccc(O)cc1` (configuration not stated) it was “inactive”.
On to `CC1CCC(C(C)C)C(OC(=O)c2ccccc2N)C1` (configuration not stated), for which the Potency result was “inactive”.
In the case of `O=C1CN(O)C(c2ccccc2)=c2cc(Cl)ccc2=N1` it was “inactive”; in that of `CCON=O`, “inactive”; in that of `CN1CCCC(=C(c2cccs2)c2cccs2)C1`, “inactive”.
Consider `CCC(=O)O[C@@](Cc1ccccc1)(c1ccccc1)[C@@H](C)CN(C)C`, for which the Potency result is “inactive”.
As to `CCC(C)(S(=O)(=O)CC)S(=O)(=O)CC`, the Potency result was “inactive”.
With `O=c1[nH]cc(N(CCCl)CCCl)c(=O)[nH]1` the entry was “inactive”; with `O=C1CC[C@@]2(O)C3Cc4ccc(O)c5c4C2(CCN3CC2CC2)[C@H]1O5` (some centres not stated), “inactive”.
Turning to `OC(c1ccccc1)(c1ccccc1)C1CN2CCC1CC2` (configuration not stated), the Potency result is “inactive”.
In the case of `O=S(=O)(O)c1cc(O)ccc1O` it was “inactive”; in that of `C[C@@H](Cc1ccccc1)NCCC(c1ccccc1)c1ccccc1`, “inactive”; in that of `COc1ccc(OC)c(C(O)C(C)N)c1` (configuration not stated), “inactive”.
With `Cn1sc(Cl)cc1=O` the entry was “inactive”.
In the case of `CCCCNCC(O)c1ccc(O)cc1` (configuration not stated) it was “inactive”; in that of `CCC1C(C)=NN=C(c2ccc(OC)c(OC)c2)c2cc(OC)c(OC)cc21` (configuration not stated), “inactive”.
Regarding `CCC1(CC)C(=O)NC(=O)N(C)C1=O`, the Potency entry was “inactive”.
In the case of `O=C1CN=C(c2ccccc2)c2cc(Cl)ccc2N1CC1CC1` it was “inactive”; in that of `CC(C)(O)C1C2OC(=O)C1C1(O)CC3OC34C(=O)OC2C14C` (configuration not stated), “inactive”.
For the compound `CN1[C@@H]2CC[C@H]1CC(OC1c3ccccc3CCc3ccccc31)C2` (some centres not stated), the Potency entry was “inactive”.
As to `CNC(=O)Oc1ccccc1C(=O)Nc1ccccc1`, the Potency is 14.4 µM (active).
With `C=CCC1(C(C)CCC)C(=O)N=C(S)NC1=O` (configuration not stated) the entry was “inactive”; with `O=C(OCCN1CCCCC1)C(O)(c1ccccc1)c1ccccc1`, “inactive”; with `CCCC(C)C1(CC)C(=O)NC(=O)NC1=O` (configuration not stated), “inactive”.

Source of the values: PubChem BioAssay (NCATS).
